uPA surface inh: blocks generation of uPA at the cell surface; cell surface uPA generation assay, qHTS; Potency, µM (top dose mostly 38.3 µM), hits mostly inhibitors; 0.31% of 330,000 active; AID 540303; active means well fitted inhibition curve with a large enough effect; inconclusive means small, poorly fitted or top-dose-only effect; inactive means no such curve, though single readings can be large or run the other way; tested in mouse RAW 264.7 cells; further: nearly all actives have a fitted effect of over 55% in size
ELG1 genotoxic: genotoxicity induction in ELG1-luciferase HEK293T cells | HEK293T ELG1-luciferase reporter, luminescence, 16 h | Potency, µM (doses to about 46 µM), hits mostly activators | 1.3% of 330,000 active | AID 504466; further: nearly all actives have a fitted effect of over 60% in size
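16 hr compound incubation (37 °C, 5% CO2) of HEK293T cells carrying luciferase-tagged ELG1; luciferase then measured by ONE-Glo luminescence after 30 min at RT.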
SMN2 splice up: increases expression of the SMN2 splice variant; HEK293 SMN2-luciferase splicing reporter, luminescence, 30-36 h; Potency, µM (doses to about 46.1 µM), hits mostly activators; 2.8% of 210,000 active; AID 1458; further: nearly all actives have a fitted effect of over 55% in size
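HEK293 cells carry an SMN2 minigene-luciferase reporter in which exon 7 inclusion puts luciferase in frame. Cells were seeded at 2000 cells/well, attached for 10-12 hours, then exposed to compounds for 30-36 hours at 37C before ONE-Glo luminescence.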
Rab9 promoter act: activates the Rab9 promoter | AID 485297 | Huh7 Rab9 promoter-luciferase reporter, luminescence, 24 h | Potency, µM (top dose mostly 9.22 µM), usual class: activators | 2.8% of 320,000 active; further: nearly all actives have a fitted effect of over 60% in size
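Huh7 reporter line, Rab9 promoter upstream of luciferase. Compound exposure 24 h at 37 °C in reduced-serum medium with 10% FBS. Read-out: luminescence.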
FLuc counter: firefly luciferase modulation, counter-screen for miR-21 project; P08659; purified FLuc, Km substrates, luminescence inhibition; Potency, µM (highest dose often 57.5 µM), hits mostly inhibitors; 6.9% of 360,000 active; AID 588342; further: nearly all actives have a fitted effect of over 55% in size
Target sequence (P08659 whole entry, looked up): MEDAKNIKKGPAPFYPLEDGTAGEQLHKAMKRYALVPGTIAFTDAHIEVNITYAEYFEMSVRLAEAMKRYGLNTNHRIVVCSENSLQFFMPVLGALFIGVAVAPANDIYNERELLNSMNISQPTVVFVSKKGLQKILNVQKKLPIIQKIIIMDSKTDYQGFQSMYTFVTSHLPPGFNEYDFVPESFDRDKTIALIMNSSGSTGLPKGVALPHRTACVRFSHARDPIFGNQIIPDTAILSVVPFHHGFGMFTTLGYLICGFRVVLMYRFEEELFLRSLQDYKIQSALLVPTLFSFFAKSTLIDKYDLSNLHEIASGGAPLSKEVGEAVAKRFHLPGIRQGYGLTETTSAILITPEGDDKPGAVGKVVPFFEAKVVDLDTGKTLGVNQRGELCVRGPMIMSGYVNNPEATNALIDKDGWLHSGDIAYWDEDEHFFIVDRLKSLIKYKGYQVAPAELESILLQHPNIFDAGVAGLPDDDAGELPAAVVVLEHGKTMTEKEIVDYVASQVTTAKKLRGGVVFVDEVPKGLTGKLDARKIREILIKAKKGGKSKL
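Purified P. pyralis luciferase (10nM final) with 10uM D-luciferin and 10uM ATP (Km levels) in 50mM Tris acetate pH 7.5, 10mM Mg acetate, 0.01% Tween-20, 0.05% BSA; qHTS 6-point titration, ~60 µM downward; luminescence read.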
NPC1 promoter act: NPC1 promoter activation. 2.4% of 320,000 active. Huh7 NPC1 promoter luciferase reporter, 24 h. Potency, µM (series often up to 9.22 µM), hits mostly activators; further: nearly all actives have a fitted effect of over 60% in size
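Stably transfected Huh7 (NPC1 promoter→luciferase), 1500 cells/well in Opti-MEM + 10% FBS, 2 h settle, then compound 24 h at 37 °C. Luminescence after 10 min with Amplite reagent.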
Large screens that a line does not name were inactive. Rows were chosen to be rich in hits. Some 7.3% of all compounds tested hit in one or more screens of this group. Unless noted, the call rests on the fitted dose curve; in most records, active means well fitted curve in the direction sought with a large enough effect; inconclusive means small, poorly fitted or top-dose-only effect, or another doubt; inactive means no such curve, though single readings can be large; an effect the other way counts as inactive or inconclusive.

O=C(Nc1cccc(-c2cn3c(n2)SCC3)c1)c1ccc(Br)o1	FLuc counter inconclusive
Cc1cccc(-n2ncc3c(NCCCn4ccnc4)ncnc32)c1	ELG1 genotoxic inconclusive, SMN2 splice up 7.08µM, Rab9 promoter act inconclusive, FLuc counter inconclusive
O=C(N/N=C/c1c(O)n(-c2ccccc2Cl)c(=O)c2ccccc12)C1COc2ccccc2O1 (stereo not drawn)	none
c1ccc(-c2nnc3sc(-c4ccncc4)nn23)cc1	SMN2 splice up 4.5µM (no result: uPA surface inh)
CC1CN(C(=O)CCC(=O)NCc2ccccc2)c2ccccc2S1 (stereo not drawn)	none (no result: SMN2 splice up)
Cc1cc(=O)oc2ccc(OCC(=O)NCc3ccco3)cc12	none
Cc1ccc(C)c(NC(=O)C2CCCN(c3nc4ccccc4s3)C2)c1 (stereo not drawn)	none (no result: uPA surface inh, ELG1 genotoxic, Rab9 promoter act, NPC1 promoter act)
Cc1cccc(-c2nc(SCCCOc3ccccc3Cl)n3[nH]c(=O)cc3n2)c1	FLuc counter 6.7µM (no result: uPA surface inh, ELG1 genotoxic, SMN2 splice up, Rab9 promoter act, NPC1 promoter act)
O=C(N/N=C/C(Cl)=C/c1ccccc1)c1ccccn1	ELG1 genotoxic inconclusive, SMN2 splice up 13µM, Rab9 promoter act 1.8µM, FLuc counter 4.8µM, NPC1 promoter act 4µM
COc1ccc(C2CC2/C(C)=N/OC(=O)c2cccs2)cc1 (stereo not drawn)	FLuc counter 24µM
Cc1ccc(-c2nc3n(n2)C(c2ccccc2C)C=C(c2ccc(Cl)cc2)N3)cc1 (stereo not drawn)	none (no result: uPA surface inh, ELG1 genotoxic, Rab9 promoter act, NPC1 promoter act)
Cc1ccc(NC(=O)CSc2nccn2Cc2ccco2)c(C)c1	ELG1 genotoxic 5.2µM, Rab9 promoter act 0.63µM, FLuc counter 4.3µM, NPC1 promoter act 0.89µM (no result: SMN2 splice up)
O=C(O)c1cn(-c2ccccc2)nc1-c1ccc(F)cc1	uPA surface inh inconclusive, FLuc counter inconclusive (no result: SMN2 splice up)
Cc1ccc(NC(=O)C2CCCN(c3nnc(C)c4c(C)n(-c5ccccc5)nc34)C2)cc1Cl (stereo not drawn)	none (no result: uPA surface inh, ELG1 genotoxic, SMN2 splice up, Rab9 promoter act, NPC1 promoter act)
O=C(Nc1sc2c(c1C(=O)N1CCCCC1)CCCC2)c1ccccc1Cl	none (no result: uPA surface inh, ELG1 genotoxic, Rab9 promoter act, NPC1 promoter act)
O=C(N/N=C/C(Br)=C/c1ccccc1)c1cnccn1	ELG1 genotoxic inconclusive, Rab9 promoter act 3.5µM, FLuc counter 6µM (no result: SMN2 splice up)
O=C(COc1ccccc1)Nc1ccc(-c2nnc(-c3ccco3)o2)cc1	SMN2 splice up 13µM, Rab9 promoter act 1.1µM, NPC1 promoter act inconclusive
O=C(NCCc1c[nH]c2ccccc12)c1cnc2n(c1=O)CCS2	SMN2 splice up inconclusive, Rab9 promoter act 4.5µM, FLuc counter inconclusive, NPC1 promoter act inconclusive
O=C(Nc1cccc(Cl)c1)c1ccccc1	ELG1 genotoxic 16.4µM, Rab9 promoter act inconclusive, FLuc counter 13.5µM, NPC1 promoter act inconclusive (no result: SMN2 splice up)
CCOc1cccc2cc(C(=O)NCc3ccc(F)cc3)c(=N)oc12	uPA surface inh inconclusive, ELG1 genotoxic inconclusive, FLuc counter 15µM (no result: SMN2 splice up)
Nc1ccccc1SCC(=O)Nc1ccc2c(c1)OCO2	Rab9 promoter act 3.98µM, NPC1 promoter act inconclusive (no result: SMN2 splice up)
Cc1ccc(CCNc2nc3c(S(=O)(=O)c4ccc(C)cc4)nnn3c3ccsc23)cc1	none (no result: uPA surface inh, ELG1 genotoxic, SMN2 splice up, Rab9 promoter act, NPC1 promoter act)
CCOC(=O)c1ccc(NC(=O)c2c(N)n(C)c(=O)n(C)c2=O)cc1	none (no result: ELG1 genotoxic, SMN2 splice up, Rab9 promoter act, FLuc counter, NPC1 promoter act)
Cc1ccc(NC(=O)Cn2c(=O)n(CCCCC(=O)NCc3ccc4c(c3)OCO4)c(=O)c3ccccc32)cc1	none (no result: uPA surface inh, ELG1 genotoxic, Rab9 promoter act, NPC1 promoter act)
O=C(N/N=C/C=C/c1ccccc1)c1ccccn1	ELG1 genotoxic inconclusive, Rab9 promoter act 3.5µM, FLuc counter 17µM, NPC1 promoter act inconclusive (no result: SMN2 splice up)
Cn1cnc(S(=O)(=O)N2CCC(C(=O)N3CCN(c4ccccc4F)CC3)CC2)c1	none (no result: uPA surface inh, ELG1 genotoxic, SMN2 splice up, Rab9 promoter act, NPC1 promoter act)
O=C(Oc1oc(-c2ccco2)nc1C=Nc1ccccc1)c1ccoc1	none
COc1ccc(C(=O)O/N=C(/C)c2cccs2)cc1	FLuc counter 0.076µM
COc1cccc(C(=O)COC(=O)CCCC(=O)NC2CCCCC2)c1	FLuc counter 27µM (no result: SMN2 splice up)
Cc1ccc(C2=CC(c3ccccc3C)n3c(nc4ccccc43)N2)cc1 (stereo not drawn)	FLuc counter 6µM (no result: uPA surface inh, ELG1 genotoxic, SMN2 splice up, Rab9 promoter act, NPC1 promoter act)
CCOC(=O)c1cc(C(=O)Nc2cccc(C)c2)nn1C	uPA surface inh inconclusive, ELG1 genotoxic inconclusive, SMN2 splice up 13µM, Rab9 promoter act 1.4µM, FLuc counter 4.8µM, NPC1 promoter act 1.6µM
CCN1CCN(C(c2ccccc2)c2sc3nc(-c4ccco4)nn3c2O)CC1 (stereo not drawn)	none (no result: uPA surface inh, ELG1 genotoxic, SMN2 splice up, Rab9 promoter act, NPC1 promoter act)
Cc1cc(N2CCCCC2)n2ncc(-c3ccc(Cl)cc3)c2n1	ELG1 genotoxic 2.1µM, Rab9 promoter act 2.8µM, FLuc counter 2.4µM, NPC1 promoter act 4µM
COc1ccc(C(=O)c2oc3nc(C)cc(C)c3c2N)cc1	FLuc counter 12µM
COC(=O)c1cccc(NC(=O)c2cnoc2C)c1	Rab9 promoter act inconclusive, FLuc counter 24µM
Cc1ccc(C(=O)Nc2cc(C)c(OCC(=O)N3CCOCC3)c(C)c2)cc1	ELG1 genotoxic inconclusive, SMN2 splice up 11µM, Rab9 promoter act 2.8µM, FLuc counter 0.67µM, NPC1 promoter act inconclusive
O=S(=O)(Nc1ccc(C(F)(F)F)cc1)c1ccc2c(c1)OCCO2	none (no result: uPA surface inh, ELG1 genotoxic, Rab9 promoter act, NPC1 promoter act)
COCCOC(=O)Cn1nnc2sc(-c3ccccc3)cc2c1=O	none (no result: uPA surface inh, ELG1 genotoxic, Rab9 promoter act, NPC1 promoter act)
Cc1ccccc1OCC(=O)N/N=C/c1cccc(Oc2ccc([N+](=O)[O-])cc2[N+](=O)[O-])c1	uPA surface inh 11.2µM
O=C(COc1ccc(Br)cc1Cl)c1ccc[nH]1	SMN2 splice up inconclusive, Rab9 promoter act 4µM, FLuc counter 19µM, NPC1 promoter act inconclusive
O=C(Nc1ccc(Br)cn1)c1ccc2nccnc2c1	none (no result: ELG1 genotoxic, SMN2 splice up, Rab9 promoter act, FLuc counter, NPC1 promoter act)
CCCCNc1nc(C)nc2c1nc(C)n2CCC	none (no result: uPA surface inh, ELG1 genotoxic, Rab9 promoter act, FLuc counter, NPC1 promoter act)
CCCCC(=O)N1CCN(c2nc3ccc(Br)cc3s2)CC1	FLuc counter inconclusive (no result: SMN2 splice up)
COc1cccc(NC(=O)CSc2nnc(NC(=O)c3ccco3)s2)c1	FLuc counter 24µM (no result: SMN2 splice up)
COC(=O)c1ccc(N2CCCCC2)c(N)c1	ELG1 genotoxic inconclusive, SMN2 splice up 22µM, Rab9 promoter act 3.5µM, FLuc counter 11µM, NPC1 promoter act inconclusive
